Data taken from the supplement of paper PMC11417369.
Whole data set: some 25,000 sequences, median “ln(normalized median fluorescence intensity)” near 6.7, cut for the highest 2% near 10. The full list was thinned out, with the highest values kept by preference.

Each sequence was assayed on PfHDP1 homeodomain (GST-tagged) (assay: gcPBM binding intensity (ln(normalized median fluorescence intensity)); higher = stronger DNA binding).
Summary of the method: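 GST-tagged P. falciparum DNA-binding domains, expressed in E. coli (about 25 μg on average), were applied for 1 h to an Agilent 4 × 180k array of primer-extended double-stranded 36-bp intergenic genomic probes plus negative controls. The binding buffer was 1× PBS with 1% milk, 0.2 mg/ml BSA, 0.5% salmon testes DNA and 0.03% Triton X-100. Bound protein was detected with Alexa488 anti-GST antibody and scanned at 488 nm. Binding intensity is the highest Masliner-normalised natural-log median intensity across replicate spots of either probe orientation.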

In order of falling “gcPBM binding intensity (ln)” value:
1. TTTCTTCGAAATAGAACACTTGTGCAAAATAAGCAA [XGTACX_negctrl_site361]  11.2
2. TTTATCAAAATAAATGCACACAAATTGCACATATCT [CACACA_site8281]  10.9
3. ATGCTTTTATGCACACGTACAAAAATATTATATAAT [XGTACX_site5589]  10.9
4. TATTGCACAAAATAATTTTATTATACTTTATGTTAG [TGCATGCA_negctrl_site574]  10.8
5. TTTATTATATGCACACGTACATATAATATATATATA [XGTACX_site4108]  10.8
6. TATCAAAATAAATGCACACAAATTGCACATATCTAT [CACACA_site1097]  10.7
7. CTGTACACTTAAACGGTGCAAAAAGAAAAAAAAGAA  10.6
8. AATAATGAAGCTTATGCACACGTTCATTATTTATAT [CACACA_site5736]  10.6
9. TAATGAAGCTTATGCACACGTTCATTATTTATATTA [CACACA_site3219]  10.4
10. TGAATGCTTTTATGCACACGTACAAAAATATTATAT [CACACA_site2668]  10.4
11. TATGAATGCTTTTATGCACACGTACAAAAATATTAT [CACACA_site8851]  9.99
12. TTCTTTATTATATGCACACGTACATATAATATATAT [CACACA_site2018]  9.96
13. TAAATTTTAATATGCACACAAAATGTTATATTAAAA [CACACA_site4366]  9.86
14. AATTCTTTATTATATGCACACGTACATATAATATAT [CACACA_site8621]  9.66
15. TACTTTCAAAAGATCACACATATATATATATATATA [CACACA_site5630]  9.53
16. TCATACAATATTAAATGTACATATATATATATATAT [XGTACX_site8828]  9.25
17. AAAATCATTCCAAAGACATGCATTTTGCAAATAAAA [TGCATGCA_site461]  9.22
18. AGATAAAATATATATGCACACACATATATATTTCAT [CACACA_site9183]  9.16
19. ATATATTATATTATATGTACTTAAAAAAGTGCAAAG [XGTACX_site318]  9.16
20. CACTGTAAATAGAAAGTGCAAAAATTGTAAATAAAA [GTGCAC_site9980]  9
21. TTCATATAAATACATGCACACAAAAATATCAATACA [CACACA_site8753]  8.91
22. CATATAAATACATGCACACAAAAATATCAATACATT [CACACA_site2392]  8.76
23. TTTTTTCATATAAATACATGCACACAAAAATATCAA [TGCATGCA_site602]  8.53
24. ATAAATTTTTTATGAACACACAAATACACCCACTCA [CACACA_site5465]  7.07
25. AACAAACACAGACACACACACACACCCAAATGATTA [CACACA_site2431]  6.98
26. AATTTATTTTTAAAAAGTACATACTTAAGAAAACGA [XGTACX_site3660]  6.85
27. TATTAACACTTTATAGAAACAAAAAAATAAGCAAAA [XGTACX_negctrl_site295]  6.79
28. AATTATTTACCCTATACACACAAAACAGACTAAAAA [CACACA_site6688]  6.76
29. TATATTCATAATATTACACACGTTCATTTATTTTAA [CACACA_site2031]  6.67
30. TCCTTAAAATATATCACACATTTCGTTCATTTATAA [CACACA_site4346]  6.65
31. TCGTGTGAAAATATTACACACATTTACTATAGTATC [CACACA_site7590]  6.65
32. TATATCCACATTTTTAGTACTTAAAAATAAATAAAC [XGTACX_site3826]  6.62
33. TTTTTATTGTTGCTATATTTATAACAATTTATCATA [GTGCAC_negctrl_site75]  6.6
34. TAACCTAAAATAACTACACACACATAAAAAAAAAAA [CACACA_site8807]  6.58
35. TCCTTAAAATATGGTTGTACGTACATCCTAGGTGTT [XGTACX_site7068]  6.52
36. TTTGAACTCTTAAGTGGTACAAATTTGTATTTTCTC [XGTACX_site2322]  6.52
37. TTACACATGAGAAAATGTACATATAATAAAATATGT [XGTACX_site904]  6.52
38. ATAATAATAATAAAAAGTACATTTAATTATATAGAA [XGTACX_site7742]  6.51
39. TTTTTACGTAAACAAAATAATTATATAATATTATTT [CACACA_negctrl_site1769]  6.34
40. AATTATATATAAAGAAGTACTATTTCAAGGAGTTTT [XGTACX_site3837]  6.34
41. TTTATTATACAAAATTGTACTTTATAATTTTATGTA [XGTACX_site5846]  6.31
42. TAAGATGATATAGACTGTACATATTGAACTTACAAG [XGTACX_site4290]  6.29
43. GTTTTTAGTATTTTTTGTACTTAATACATAGCCTTA [XGTACX_site7318]  6.22
44. TATATAATATATTAATGTACTTAAAATATATTCTAT [XGTACX_site1235]  6.16
45. TAGTAAAAACCAAAATGTACATGTGCCATTTTTTTA [XGTACX_site2630]  6.15
